The list is not random: actives were taken first. Their share in the collection is about 5.7%.
ClpP mod = qHTS Assay for Activators of ClpP. purified B. subtilis ClpP, FRET peptide cleavage, 20 min. Potency, µM (highest dose often 57.5 µM). 1.9% of 340,000 active; active = well fitted falling curve with a large enough effect; inconclusive = small, poorly fitted or top-dose-only effect; inactive = no such curve, though single readings can be large or run the other way; note: the source files actives as falling curves though it sought activators and does not explain the sign; nearly all actives have a fitted effect of over 65% in size
Target sequence (P80244 whole entry, looked up): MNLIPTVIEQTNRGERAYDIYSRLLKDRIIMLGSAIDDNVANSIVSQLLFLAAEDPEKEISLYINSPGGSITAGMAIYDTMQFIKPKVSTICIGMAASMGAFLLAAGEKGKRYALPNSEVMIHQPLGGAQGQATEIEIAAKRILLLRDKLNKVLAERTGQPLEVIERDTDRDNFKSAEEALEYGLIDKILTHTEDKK
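FRET quenching reversal measured ClpP activation: 10 microg/mL B. subtilis ClpP at pH 8 with the FRET-FV decapeptide, read at 430 nm after 320 nm excitation. The 20-min minus 0-min signal was scaled between DMSO/no-enzyme wells and ADEP (5.8 microM final).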
GLP1R cytotox = cytotoxic in the GLP-1 receptor inverse agonist counter-screen; HEK293 cAMP-luciferase reporter cells, luminescence, 24 h; AID 624418; Potency, µM (top dose mostly 38.3 µM), actives largely listed as inhibitors; 0.13% of 410,000 active;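 note: loss of luciferase light is scored as toxicity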
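MLSMR compounds, 24 hr on cells at 37 deg C/5% CO2; luminescence after luciferase reagent (12 min RT). Inhibition counted as the undesired cytotoxic outcome.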
GLP-1R agonist = GLP-1 receptor (human) agonism | P43220 | HEK293 GLP-1R CRE-luciferase, luminescence, 4-6 h; cells express a hypersensitive GLP-1R form | Potency, µM (series often up to 45.6 µM), most hits filed as activators | 0.007% of 380,000 active | AID 624172
D3 ag = activates the human D3 dopamine receptor; max activation, %; D3R DiscoveRx beta-arrestin cells, luminescence, 90 min; 0.58% of 410,000 active; P35462; in the data active = max activation above about 30%
Target sequence (P35462 whole entry, looked up): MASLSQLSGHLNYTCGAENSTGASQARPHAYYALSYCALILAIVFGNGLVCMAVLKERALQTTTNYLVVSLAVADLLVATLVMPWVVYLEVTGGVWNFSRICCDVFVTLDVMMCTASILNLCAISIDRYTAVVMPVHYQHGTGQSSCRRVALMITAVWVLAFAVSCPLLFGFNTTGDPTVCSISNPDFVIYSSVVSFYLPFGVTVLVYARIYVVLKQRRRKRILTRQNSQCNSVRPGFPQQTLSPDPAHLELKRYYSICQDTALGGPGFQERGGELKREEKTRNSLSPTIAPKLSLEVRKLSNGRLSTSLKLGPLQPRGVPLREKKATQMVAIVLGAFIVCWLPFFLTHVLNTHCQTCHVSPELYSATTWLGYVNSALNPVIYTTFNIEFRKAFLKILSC
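Cells at 1500/well, incubated overnight, then treated with pinned compounds (dopamine as control) for 90 min at 37 degrees C. DiscoveRx reagent added for 30 - 60 minutes at room temperature; luminescence read.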
DRD3 antagonist = blocks the human D3 dopamine receptor; D3R cells, DiscoveRx beta-arrestin luminescence, antagonist mode; active compounds read low; AID 652054; P35462; max response, negative = inhibition, %; 2.5% of 360,000 active; in the data active = max response below about -50%; inconclusive = no clear call, values can overlap the other calls
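Cells expressing the human receptor were seeded at 1500 cells/well, incubated overnight at 37 degrees C in 5% CO2, then exposed to library compounds with dopamine controls for 90 minutes at 37 degrees C before luminescent detection.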
GLP1R inv ag = acts as inverse agonist at human GLP-1 receptor. HEK293 GLP-1R CRE-luciferase, luminescence, 24 h; GLP-1R form is constitutively active. Potency, µM (doses to about 38.3 µM), usual class: inhibitors. 1.6% of 410,000 active. AID 624417; note: nearly all actives have a fitted effect of over 55% in size
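HEK293 cells stably co-expressing constitutively active GLP-1R and a cAMP-responsive luciferase reporter were seeded in DMEM with 10% Nu serum, given compounds after 12 h, and incubated 24 h at 37 deg C. Luminescence was then read.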
Hits are given with their value; [ ] = another dose, or the depositor's remark. Unless noted, calls come from the whole dose curve; as a rule, active = well fitted curve in the direction sought with a large enough effect; inconclusive = small, poorly fitted or top-dose-only effect, or another doubt; inactive = no such curve, though single readings can be large; an effect the other way counts as inactive or inconclusive.

Results for CCCCCCCCCCCCCC[N+](C)(C)C ?
GLP-1R agonist: inactive; D3 ag: inactive

How did O=C(Cn1c2c(c(=O)n3ncnc13)CCC2)N/N=C/c1ccc(Cl)cc1 do in these assays?
ClpP mod: inactive; GLP1R cytotox: inactive; GLP-1R agonist: inactive; D3 ag: inactive; DRD3 antagonist: inactive; GLP1R inv ag: inactive

How did Cc1ccc(C(=O)N/C(=C/c2ccc(Cl)cc2)C(=O)NCC2CCCO2)cc1 (stereo not given) do in these assays?
ClpP mod: inactive; GLP1R cytotox: inactive; GLP-1R agonist: inactive; D3 ag: inactive; DRD3 antagonist: inactive; GLP1R inv ag: inactive

How did C=CCSc1nc2ccccc2c(=O)n1C1CCOC(C)(C)C1 (stereo not given) do in these assays?
GLP1R cytotox: inactive; GLP-1R agonist: inactive; D3 ag: inactive; DRD3 antagonist: inactive; GLP1R inv ag: 10µM

Results for CCCCOc1ccc(Br)cc1/C(C)=N/NC1=NCCN1 ?
ClpP mod: inactive; GLP1R cytotox: 4.5µM; GLP-1R agonist: inactive; D3 ag: inactive; DRD3 antagonist: inactive; GLP1R inv ag: 2.8µM

What do the screens show for `CC(=O)N1CCOc2cc(S(=O)(=O)NC(C)c3ccccc3)c(Cl)cc21` (stereo not given)?
ClpP mod: inactive; GLP1R cytotox: inactive; GLP-1R agonist: inactive; D3 ag: inactive; DRD3 antagonist: -61; GLP1R inv ag: inactive

What do the screens show for `Cc1cc(C)c2nc(N(CCCN(C)C)C(=O)c3ccc(S(=O)(=O)N4CCCCCC4)cc3)sc2c1`?
ClpP mod: inactive; GLP1R cytotox: inconclusive; GLP-1R agonist: inactive; D3 ag: inactive; DRD3 antagonist: inactive; GLP1R inv ag: 13µM

How did Cc1ccc(NC(=O)CN(C)C(=O)c2cc(-c3cccs3)nn2-c2ccccc2)cc1 do in these assays?
ClpP mod: inactive; GLP1R cytotox: inactive; GLP-1R agonist: inactive; D3 ag: inactive; DRD3 antagonist: inactive; GLP1R inv ag: 7.9µM

What do the screens show for `Cc1cccc(Cn2c(SCc3ccc(C(=O)NCCc4ccccc4)cc3)nc3ccncc32)c1`?
ClpP mod: inconclusive; GLP1R cytotox: inactive; D3 ag: inactive; GLP1R inv ag: inconclusive

Results for CC(c1nc2ccccc2c(=O)[nH]1)N1CCN(S(=O)(=O)c2ccc(F)c(Cl)c2)CC1 (stereo not given) ?
ClpP mod: inactive; GLP1R cytotox: inactive; GLP-1R agonist: inactive; D3 ag: inactive; DRD3 antagonist: inactive; GLP1R inv ag: inconclusive

What do the screens show for `N#Cc1c(C(F)(F)F)cc(-c2ccccc2Cl)[nH]c1=O`?
ClpP mod: 3.55µM; GLP1R cytotox: inactive; GLP-1R agonist: inactive; D3 ag: inactive; DRD3 antagonist: inactive; GLP1R inv ag: inactive

Results for Cc1ccc(S(=O)(=O)NC(CC(=O)NC2CCCC2)c2ccco2)cc1 (stereo not given) ?
ClpP mod: 28µM; GLP1R cytotox: inactive; GLP-1R agonist: inactive; D3 ag: inactive; DRD3 antagonist: inactive; GLP1R inv ag: inactive

Results for CCOC(=O)Cc1c(C)c2ccc(N(CC)CC)cc2oc1=O ?
ClpP mod: 22µM; GLP1R cytotox: inactive; GLP-1R agonist: inactive; D3 ag: inactive; DRD3 antagonist: inactive; GLP1R inv ag: inconclusive

Results for CN(C)c1ccc(CNC(=O)Cn2c(-c3cccs3)cc3cc(Cl)ccc32)cc1 ?
ClpP mod: 25.1µM; GLP1R cytotox: inactive; D3 ag: inactive; GLP1R inv ag: inactive

How did COc1ccc(-c2nc(SCC(=O)NCc3nc4ccccc4n3C)n3[nH]c(=O)cc3n2)cc1 do in these assays?
ClpP mod: inactive; GLP1R cytotox: inactive; D3 ag: inactive; GLP1R inv ag: inactive

What do the screens show for `Cc1ccccc1N=C(NOCc1ccccc1)c1nonc1N`?
ClpP mod: inactive; GLP1R cytotox: inactive; GLP-1R agonist: inactive; D3 ag: inactive; DRD3 antagonist: inactive; GLP1R inv ag: 10µM

How did O=C(Nc1c(-c2ccccc2)[nH][nH]c1=O)c1ccc(Br)cc1 do in these assays?
ClpP mod: inactive; GLP1R cytotox: inactive; GLP-1R agonist: inactive; D3 ag: inactive; DRD3 antagonist: inactive; GLP1R inv ag: inactive

What do the screens show for `CC(Nc1nc(N2CCCCC2)nc2ccccc12)c1ccccc1` (stereo not given)?
ClpP mod: 28µM; GLP1R cytotox: inconclusive; GLP-1R agonist: inactive; D3 ag: inactive; DRD3 antagonist: inactive; GLP1R inv ag: inconclusive

What do the screens show for `Cc1ccc2nc(-c3ccc(NC(=O)CN4C(=O)NC(C)(c5ccc(OC(F)F)cc5)C4=O)cc3)sc2c1` (stereo not given)?
ClpP mod: 14µM; GLP1R cytotox: inactive; GLP-1R agonist: inactive; D3 ag: inactive; DRD3 antagonist: inactive; GLP1R inv ag: inconclusive

How did COc1cccc(CN2CCN(Cc3cc(OC)c(OC)c(OC)c3)CC2)c1OC do in these assays?
GLP1R cytotox: inactive; GLP-1R agonist: inactive; D3 ag: inactive; DRD3 antagonist: inactive; GLP1R inv ag: inactive

Results for O=C(Nc1ccc(C(=O)N2CCN(c3ccc(Cl)cc3)CC2)cc1)c1nsc2ccccc12 ?
ClpP mod: inactive; GLP1R cytotox: inactive; D3 ag: inactive; GLP1R inv ag: 6.3µM

How did Clc1cccc(CNCCCSc2ncccn2)c1 do in these assays?
GLP1R cytotox: inactive; GLP-1R agonist: inactive; D3 ag: inactive; DRD3 antagonist: -52; GLP1R inv ag: inactive

Results for Cc1ccc(S(=O)(=O)c2cn(CC(=O)Nc3cccc(C)c3)c3cc4c(cc3c2=O)OCO4)cc1 ?
ClpP mod: inactive; GLP1R cytotox: inactive; GLP-1R agonist: inactive; D3 ag: inactive; GLP1R inv ag: inactive

What do the screens show for `O=C(CCCn1c2ccccc2c(=O)c2ccccc21)Nc1cccc(Cl)c1`?
ClpP mod: inactive; GLP1R cytotox: inactive; D3 ag: inactive; GLP1R inv ag: 6.31µM

Results for Cc1cccc(CCNC(=O)C2CCN(c3ncnc4c3nc3n4CCCCC3)CC2)c1 ?
ClpP mod: inactive; GLP1R cytotox: inactive; D3 ag: inactive; GLP1R inv ag: inactive

What do the screens show for `O=C(CN(c1ccc(Cl)c(C(F)(F)F)c1)S(=O)(=O)c1ccccc1)N/N=C/c1cccc2c1OCCO2`?
ClpP mod: 22µM; GLP1R cytotox: inactive; GLP-1R agonist: inactive; D3 ag: inactive; DRD3 antagonist: -63; GLP1R inv ag: inactive

Screening data from PubChem BioAssay.
